# The campaign covered roughly 150,000 compounds. About 1,000 (0.67%) were called active. No stated cut-off is given here; in the data, active means % elongation below about 90%; inactive means the rest, inconclusive results apart. The entries come from a sample that favours actives as a whole.
# Biological target: Genome polyprotein (Poliovirus type 1 (strain Mahoney)) (UniProt P03300)
# Test: inhibitors of poliovirus polymerase RNA elongation – biochemical, fluorescence polarization, total intensity, primary screen (AID 588519); on z-score: compound at 16.7 µg/mL
# Conditions: stronger effect = lower value; for % elongation: compound at 16.7 µg/mL; for z-score: measured here: FP z-score
# [1] = measured here: total intensity read-out
# Genome polyprotein (Poliovirus type 1 (strain Mahoney)), sequence (P03300 1749-2209 limits assumed): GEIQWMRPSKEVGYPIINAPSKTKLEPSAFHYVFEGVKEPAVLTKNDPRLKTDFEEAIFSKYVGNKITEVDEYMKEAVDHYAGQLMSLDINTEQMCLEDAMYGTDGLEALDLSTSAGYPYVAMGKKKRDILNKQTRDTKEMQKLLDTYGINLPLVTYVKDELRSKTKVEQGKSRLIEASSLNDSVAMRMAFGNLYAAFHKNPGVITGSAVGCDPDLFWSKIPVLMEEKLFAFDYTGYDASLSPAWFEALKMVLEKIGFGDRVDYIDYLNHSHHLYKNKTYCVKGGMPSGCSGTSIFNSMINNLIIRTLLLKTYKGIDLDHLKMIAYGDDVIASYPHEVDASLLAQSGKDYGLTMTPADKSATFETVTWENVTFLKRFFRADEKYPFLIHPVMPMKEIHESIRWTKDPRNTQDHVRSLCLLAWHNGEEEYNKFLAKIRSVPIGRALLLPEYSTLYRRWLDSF
Structure (SMILES),% elongation,z-score,% elongation [1]
CN(Cc1ccccc1)C(=O)Cn1cnc(S(=O)(=O)N2CCCC2)c1,103% (inactive),1,101%
CC(C)NC(=O)CCc1c[nH]c2ccccc12,62% (active),-4.7,68%
COC(=O)Cc1cnc(NC(=O)CSc2nc(C(C)C)cc(=O)[nH]2)s1,102% (inactive),0.3,100%
CC(C)(C)NC(=O)C1N(C2CC2)C(=O)C2C(C(=O)NCc3ccccc3)C3C=CC21O3 (centres undefined),103% (inactive),0.3,104%
C=C(C)CNC(=S)N=Nc1c(O)n(C)c2ccccc12,98% (inactive),-0.4,101%
O=c1[nH]c(CN2CCCC2c2ccc3c(c2)OCCO3)nc2cc(Cl)ccc12 (centres undefined),102% (inactive),0,104%
CCN(CC)S(=O)(=O)c1cc(C(=O)N2CCN(Cc3ccc4c(c3)OCO4)CC2)ccc1Cl,109% (inactive),0.8,109%
COc1ccc(-c2noc(CC(=O)N(C)c3ccccc3)n2)cc1,106% (inactive),0.7,100%
Cc1ccc(NC(=O)C2C3C=CC4(O3)C2C(=O)N(CCCN2CCOCC2)C4C(=O)NC2CCCC(C)C2C)cc1Cl (centres undefined),101% (inactive),0.1,103%
CCOC(=O)c1cnc2c(C)cc(C)cc2c1Nc1ccc(N2CCOCC2)cc1,107% (inactive),0.5,110%
CCn1c2ccccc2c2cc(CN3CCN(Cc4cccc(Cl)c4)CC3)ccc21,103% (inactive),0.1,108%
COC(=O)c1ccccc1NC(=O)C1CC(c2cccc(Br)c2)=NO1 (centres undefined),104% (inactive),0.6,106%
Cc1ccc(Cl)cc1NC(=O)C(C)n1nnc2sc(-c3ccccc3)cc2c1=O (centres undefined),65% (active),-6.8,65%
CCc1ccccc1N1CC(c2nc3ccccc3n2CCCCOc2ccccc2)CC1=O (centres undefined),63% (active),-7.7,68%
CCn1c(=O)c(=O)n(CC)c2cc(N3CCCCC3)c(NC(=O)c3ccccc3)cc21,101% (inactive),0.2,102%
Cc1ccc2oc(=O)c3cc(C(=O)NC4CCCC4)sc3c2c1,104% (inactive),0.9,98%
CCC(c1nnc(SCc2nc3sc4c(c3c(=O)[nH]2)CCC4)n1Cc1ccccc1)N(C)C (centres undefined),114% (inactive),2,106%
Cc1ccc2[nH]c(=O)c(CNCCCN(C)C)cc2c1,100% (inactive),-0.2,102%
O=C(Nc1ccc(Cl)cc1Cl)C1CC(=O)N(C2CCCCC2)C1 (centres undefined),105% (inactive),0.2,102%
Cc1ccc2nc(CSc3nnc(-c4ccccc4)o3)cc(=O)n2c1,99% (inactive),-0.7,92%
N#Cc1ccc(COC(=O)Cc2noc3ccccc23)cc1,109% (inactive),0.7,104%
CCCC(Nc1cc(Cl)cc(Cl)c1)n1nnc2ccccc21 (centres undefined),104% (inactive),0.1,110%
Oc1c(C(c2cccnc2)N2CCOCC2)ccc2cccnc12 (centres undefined),85% (inactive),-2.9,110%
CCOC(=O)c1cnc2c(C)cc(Cl)cc2c1NCCc1ccc(OC)c(OC)c1,104% (inactive),-0.4,104%
CNC(=O)C1Cc2cc(S(=O)(=O)N3CCCC3)ccc2N1C(C)=O (centres undefined),99% (inactive),-1.3,103%
Cc1nnc2ccc(-c3ccc(NS(=O)(=O)c4ccc5c(c4)OCCO5)cc3)nn12,99% (inactive),-1.2,102%

Structure (SMILES),% elongation,z-score,% elongation [1]
O=C1c2ccccc2C(=O)N1CCN1c2cccc3cccc(c23)S1(=O)=O,100% (inactive),0.1,101%
Cc1ccc(N2C(=O)NC(=O)/C(=C\c3ccco3)C2=O)c(C)c1,99% (inactive),-0.2,97%
Cc1ccc(-n2cc[nH]c(=O)c2=O)cc1,103% (inactive),0.3,102%
O=C(CSc1nc2c(c(=O)[nH]1)CN(Cc1ccc(F)cc1)CC2)Nc1ccccc1Cl,-15% (active),-8.9,19%
CCC(=O)c1cn(CC(=O)N2CCCC2)c2ccccc12,107% (inactive),0.5,109%
Cc1cc(C)c2nc(-c3ccco3)cc(C(=O)O)c2c1,96% (inactive),-1.9,93%
Cc1cc(=O)[nH]c(SC(C)C(=O)NC2CCCCC2)n1 (centres undefined),99% (inactive),-0.4,103%
O=C(Nc1cccnc1)C(=O)c1c(O)[nH]c2ccccc12,101% (inactive),-0.1,105%
O=C(CN1CCN(S(=O)(=O)c2ccc3[nH]c(=O)[nH]c3c2)CC1)N1CCCCCC1,86% (active),-1.1,93%
Clc1nc(Nc2ccccc2)sc1/C=N/N1CCOCC1,149% (inactive),5.6,195%
O=C(NN=c1c(=O)c2ccccc2c1=O)c1ccncc1,58% (active),-12.6,54%
O=C(CNc1ccccc1N1CCCCC1)N1CCc2ccccc21,102% (inactive),0.1,94%
CSC(=S)Nc1ccc(C)cc1,100% (inactive),0.1,104%
Cc1ccc(S(=O)(=O)c2no[n+]([O-])c2S(=O)(=O)c2ccc(C)cc2)cc1,79% (active),-2.2,69%
Cc1ccc(-c2nc(S(=O)(=O)c3ccc(C)cc3)c(N3CCCCCC3)o2)cc1,100% (inactive),-1.6,104%
CC(C)OC(=O)C(C)n1cnc2sc(-c3ccccc3)cc2c1=O (centres undefined),104% (inactive),0,105%
CCC1CN2CCC34c5ccccc5NC3C(C)C1CC24 (centres undefined),101% (inactive),0.3,104%
CC(NC(=O)C1CCCN1C(=O)c1cccs1)c1ccc(-n2ccnc2)cc1 (centres undefined),100% (inactive),-0.2,104%
COc1ccc2c(c1)Cc1sc(NC(=O)c3ccccc3Br)nc1-2,59% (active),-7.3,63%
CC(C)c1ccc(C2CC(=O)N3CN(C4CCCCC4)CSC3=C2C#N)cc1 (centres undefined),81% (active),-3.5,82%
CC(C)CCSc1nc2ncn(C)c2c(=O)[nH]1,104% (inactive),0.4,108%
CCCCCC(=O)Nc1cc(-c2nc3cc(C)cc(C)c3o2)ccc1C,103% (inactive),0.3,102%
CN1/C(=C/C(=S)C(C)(C)C)Sc2ccccc21,84% (active),-1.7,83%
CC(C)(C)c1ccc(C(=O)NCCn2c(N)c(C#N)c3nc4ccccc4nc32)cc1,107% (inactive),0.5,112%
CCC(=O)Nc1ccc(C(=O)n2nnc3ccccc32)cc1,104% (inactive),1,102%
CCCC(=O)Nc1ccc(C(=O)CSc2nnc(Cc3ccccc3)o2)cc1,106% (inactive),0.3,106%

Structure (SMILES),% elongation,z-score,% elongation [1]
O=C(CN1C(=O)c2ccccc2C1=O)NN1C(=O)CSC1=S,97% (inactive),-0.8,106%
CC(C)(C)CNC(=S)NN,98% (inactive),-0.9,101%
O=C(O)/C(=C/C(=O)c1ccccc1)Nc1ccc(OC(F)(F)F)cc1,103% (inactive),0,111%
CC[n+]1c(C)n(-c2ccccc2)c2ccc(N)cc21,102% (inactive),0.2,106%
CCOC(=O)c1c(N)sc2c1CCCS2,64% (active),-3.9,74%
O=C(/C=C/c1c(Cl)nc2sccn12)NCc1ccc2c(c1)OCO2,97% (inactive),-0.6,102%
CCOC(=O)c1c(C)c(-c2ccccc2)n(CC(=O)N2CCN(c3ccccn3)CC2)c1C,99% (inactive),-0.8,104%
O=C1CCCCCN1Cc1nnc(SCN2C(=O)c3ccccc3C2=O)n1-c1ccccn1,106% (inactive),0.4,100%
CCOC(=O)c1c(NC2=CC(=O)CCC2)sc2c1CCCCC2,107% (inactive),0.6,112%
Cc1cccc(OCCCC(=O)Nc2sc3c(c2C(N)=O)CCC(C)C3)c1 (centres undefined),101% (inactive),-0.6,102%
CN(C)/C=C1/C(=O)Nc2ccccc21,98% (inactive),-0.1,103%
O=C(O)/C=C/c1ccc2c(c1)OCCO2,102% (inactive),0.1,99%
O=C(ON1C(=O)CCC1=O)c1ccccc1,80% (active),-2.1,89%
CCN1CCN(C2=Nc3c(Cl)cc(Cl)c4cccc2c34)CC1,45% (inactive),-6.5,247%
CCn1c(C(C)C)n[nH]c1=S,103% (inactive),0.6,102%
O=C(CSc1nnc(-c2ccncc2)n1-c1ccccc1)Nc1ccccc1,100% (inactive),-0.8,96%
CCOc1ccc(S(=O)(=O)NCCSc2ccccc2)cc1,100% (inactive),-0.1,103%
Cc1cc(SCc2ccccc2)nc2ccccc12,103% (inactive),0.4,102%
CC[N+](CC)=c1scc(-c2ccc(Cl)cc2)s1,102% (inactive),-0.2,110%
CCSc1nsc(SCC)c1C(=O)O,88% (active),-1.5,96%
COc1ccc(OCCOc2ccccc2F)cc1,104% (inactive),1.2,102%
CCCN(Cc1nc2cc(Cl)ccc2c(=O)[nH]1)C(=S)NC,99% (inactive),-0.3,99%
COc1ccc(OC)c(C(=O)c2ccc(C(=O)O)cc2)c1,102% (inactive),0.4,100%
Nc1[nH]c(=S)sc1C(=O)Nc1nccs1,70% (active),-3.3,75%
O=c1ccc(-c2ccc(S(=O)(=O)N3CCc4ccccc43)o2)n[nH]1,102% (inactive),0.6,108%
COc1cccc(CN2CCc3nc(SCC(=O)Nc4ccccc4)[nH]c(=O)c3C2)c1,107% (inactive),-0.1,111%
